Test results reported in PubChem BioAssay (NCATS).
Values joined by “and” are separate entries in the source; they are usually repeats but may differ in a detail not shown here. Equal entries are not always repeated. Inconclusive results are not listed. Where a call stands in place of a potency, no number is given. Active and inactive are the calls of the source. Calls come from the whole dose curve; as a rule, active = well fitted inhibition curve with a large enough effect; inconclusive = small, poorly fitted or top-dose-only effect; inactive = no such curve, though single readings can be large or run the other way.

assay: Counterscreen qHTS for small molecule stabilizers of the endoplasmic reticulum resident proteome: GLuc-NoTag assay (AID 1508627); settings: Gaussia luciferase NoTag secretion counterscreen, luminescence, thapsigargin 100 nM for final 4 h; series mostly up to 76.4 µM
Text: Assay Provider: Brandon K. Harvey Ph.D.
National Institute on Drug Abuse, National Institutes of Health, Baltimore, MD
Endoplasmic reticulum (ER) dysregulation is associated with human pathologies including neurodegenerative, cardiovascular, muscular, and diabetic conditions. Maintenance of ER calcium is critical for functions of the ER and its depletion can lead to loss of ER resident proteins, in a process termed exodosis. Therapeutic compounds capable of attenuating the redistribution of ER proteins under pathological conditions may slow or stop disease progression. To identify such compounds, we performed a quantitative high-throughput screen (qHTS) using the SERCaMP assay, which monitors secretion of ER resident proteins triggered by calcium depletion.
SERCaMP was initially developed as a reporter of ER calcium homeostasis using a Gaussia luciferase with a modified signal peptide and carboxy-terminus (GLuc-SERCaMP), modifications that confer secretion of the reporter in response to ER calcium depletion (Henderson et al., 2014). The assay was used to screen 9,501 compounds, including a collection of drugs approved by the FDA (US), EMA (EU), NHI (Japan), and HC (Canada) regulatory agencies (Huang et al., 2011). Since the SERCaMP reporter reflects the exodosis phenomenon (Trychta et al., 2018a), compounds identified in the screen have the potential to prevent exodosis by different mechanisms such as stabilizing ER calcium or augmenting ERS retrieval.
1. Henderson, M.J., Wires, E.S., Trychta, K.A., Richie, C.T., and Harvey, B.K. (2014). SERCaMP: a carboxy-terminal protein modification that enables monitoring of ER calcium homeostasis. Mol Biol Cell 25, 2828-2839.
2. Huang, R., Southall, N., Wang, Y., Yasgar, A., Shinn, P., Jadhav, A., Nguyen, D.T., and Austin, C.P. (2011). The NCGC pharmaceutical collection: a comprehensive resource of clinically approved drugs enabling repurposing and chemical genomics. Sci Transl Med 3, 80ps16.
3. Trychta, K.A., Back, S., Henderson, M.J., and Harvey, B.K. (2018a). KDEL Receptors Are Differentially Regulated to Maintain the ER Proteome under Calcium Deficiency. Cell Rep 25, 1829-1840 e1826.
SEQUENCE No. (1, 2, 3, etc.); […] (e.g., Cells, Incubation, Reagent, etc.); VALUE and DESCRIPTION.
1; Reagent; 5 uL; 1000 SH-SY5Y cells per wells
3; Compound; 23 nL; Control inhibitor / compound library
5; Reagent; 100 nM; Thapsigargin
7; Reagent; 1 uL; 0.5x coelenterazine
8; Detection; Luminescence; ViewLux imaging system
NOTES (numbers refer to sequence above)
1; SH-SY5Y human neuroblastoma cells stably expressing the constitutively secreted GLuc (SH-SY5Y-GLuc-NoTag) cells were seeded in 1,536 well white tissue culture treated plates (Corning, Cat# 7464) in DMEM-high glucose-sodium pyruvate (ThermoFisher Scientific, Cat #10569) supplemented with 10% bovine growth serum (Hyclone), 10 U/ml penicillin (Gibco), 10 ug/ml streptomycin (Gibco), and 20 mM HEPES.
2; Assay plates were incubated for 5 hour at 37C in a humidified incubator containing 5% CO2.
4; Cells were then incubated for 19 hours at 37C, 5% CO2.
5; Thapsigargin was added at 100 nM to deplete ER calcium stores.
6; Cells were incubated for 4 hour (37 °C, 5% CO2)
7; Gaussia luciferase in the medium was measured by adding 1 ul of 0.5x coelenterazine (final concentration 0.07x) prepared in Gaussia Luciferase Glow Assay Buffer (Pierce), without addition of the Cell Lysis Buffer Reagent.
8; Luminescence was measured using a ViewLux CCD imaging system (Perkin Elmer) equipped with clear filters. […] The same controls were also used for the calculation of the Z' factor, a measure of assay quality control, as previously described (Zhang et al., 1999). For the initial validation of activity in the SERCaMP assays, hits from the primary screen were assayed again at 11-concentrations (1.3 nM - 76.6 uM). SH-SY5Y-GLuc-SERCaMP cells were assayed for ER Ca2+ depletion as outlined above.
1. Zhang, J.H., Chung, T.D., and Oldenburg, K.R. (1999). […]
Potency is the fitted concentration of half-maximal effect.

Structure (SMILES) | Potency
CN(C)CCC=C1c2ccccc2C=Cc2ccccc21 | inactive
COc1ccccc1OCCNCC(O)COc1cccc2[nH]c3ccccc3c12 (configuration not stated) | 44.7 µM (active) and 35.5 µM (active)
O=C(c1ccc(OCCN2CCCCC2)cc1)c1c(-c2ccc(O)cc2)sc2cc(O)ccc12 | inactive
COc1ccc(CCN(C)CCCC(C#N)(c2ccc(OC)c(OC)c2)C(C)C)cc1OC (configuration not stated) | inactive
O=C(c1ccc(F)cc1)C1CCN(CCn2c(=O)[nH]c3ccccc3c2=O)CC1 | inactive
CC12CC3CC(C)(C1)CC(N)(C3)C2 | inactive
Cn1c(=O)c2c(ncn2C)n(C)c1=O | inactive
NC12CC3CC(CC(C3)C1)C2 | inactive
CN1CCC(=C2c3ccccc3CC(=O)c3sccc32)CC1 | inactive
O=c1c(O)c(-c2ccc(O)c(O)c2)oc2cc(O)cc(O)c12 | inactive
Clc1ccc2c(c1)C(N1CCNCC1)=Nc1ccccc1O2 | inactive
O=C(Nc1ccc([N+](=O)[O-])cc1Cl)c1cc(Cl)ccc1O | 3.98 µM (active)
CN1CCC(=C2c3ccccc3C=Cc3ccccc32)CC1 | inactive
OCCN(CCO)c1nc(N2CCCCC2)c2nc(N(CCO)CCO)nc(N3CCCCC3)c2n1 | inactive
CCCNCC(O)COc1ccccc1C(=O)CCc1ccccc1 (configuration not stated) | inactive
CCCCc1oc2ccccc2c1C(=O)c1cc(I)c(OCCN(CC)CC)c(I)c1 | inactive
C[C@@H]1CC(=O)NN=C1c1ccc(NN=C(C#N)C#N)cc1 | 14.1 µM (active) and 28.2 µM (active)
